LYP inh 2 = blocks human PTPN22 phosphatase activity | inhibition, % at 2 µM | 0.21% of 96,000 active | Q9Y2R2 | recombinant LYP catalytic domain, DiFMUP fluorescence;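 active = inhibition at 2 µM at or above a set limit, the screen mean plus 3 SD, cut at about 24% in these data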;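 note: 0% = DMSO with enzyme and 100% = enzyme fully blocked by orthovanadate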
PLK1 PBD inh = blocks phosphopeptide binding to human Plk1 polo box domain; inhibition, %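 (tested at about 20 µM)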; 0.13% of 97,000 active; AID 693; Plk1 PBD phosphopeptide binding, fluorescence polarization; in the data active = inhibition above about 34%, passing the limit was not always enough
EphB4 antag = EphB4-ephrin-B2 interaction antagonism; EphB4 LBD / TNYL-RAW-Alexa532 peptide, fluorescence polarization; inhibition, % at 7 µM; P54760; 0.15% of 97,000 active; AID 720;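 active = inhibition above the screen-wide mean inhibition plus 3 SD, cut at about 15% in these data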;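 note: 0% = DMSO wells and 100% = excess unlabeled TNYL-RAW peptide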
PLK1 inh = PLK1 (human) kinase inhibition; P53350; recombinant PLK1 kinase, TR-FRET peptide phosphorylation; inhibition, % at 10 µM; 0.53% of 97,000 active; AID 619;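 active = inhibition of 50% or more in the single-concentration screen; inactive = inhibition below 50%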;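 note: 0% = DMSO max control and 100% = H-89 dihydrochloride min control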
PTPN22 act = LYP (human) phosphatase activation; recombinant LYP, DiFMUP fluorescence; 0 = plate median, 100 = signal doubled; AID 697; activation, % at 2 µM; 0.11% of 96,000 active; Q9Y2R2;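 active = activation at 2 µM above a set limit, the mean plus 5 SD, cut at about 37% in these data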
LYP act confirm = confirmation of human LYP phosphatase activators. shares compounds with PTPN22 act. Recombinant LYP, DIFMUP fluorescence, activation; zero set by plate's median compound well. activation, % at 2 µM. 100 tested, under 10 active. AID 1031; call rule not given here
* hit, by the source's call; · = no result shown. A selection: hits, their analogues and other compounds. The true share with any hit is near 1.2%.

SMILES	LYP inh 2	PLK1 PBD inh	EphB4 antag	PLK1 inh	PTPN22 act	LYP act confirm
CC(C)(C)NCCCCOc1ccc(F)cc1	-43	14	-8	-10	40*	-2
O=C(Nc1ccccc1)C1CCCCC1	-7	-22	5	0	9	·
CCN(CC)S(=O)(=O)c1cccc(C(=O)OCc2cc(=O)n3nc(C)sc3n2)c1	-4	8	4	-17	1	·
OCCCCCN=c1cc(-c2ccccc2)oc2ccc(Cl)cc12	-38	2	2	-6	40*	-4
CCOC(=O)C1=C(CSc2nc(-c3ccccc3)ccc2C#N)OC(N)=C(C#N)C1c1ccccc1 (stereo unspecified)	-41	-9	-4	-7	39*	-3
Cn1c(Oc2ccccc2)c(C=O)c2ccccc21	5	-1	0	-13	0	·
CCC(C)OC(=O)C1C(c2ccccc2)C(C(=O)O)C1c1ccccc1 (stereo unspecified)	-38	-3	0	-3	40*	-10
CN1C(=O)CCC1(O)c1ccccc1 (stereo unspecified)	8	-7	-4	-6	-2	·
O=C1CCC(C(=O)OCc2ccccc2)N1 (stereo unspecified)	2	-12	-2	-10	-2	·
COC(=O)c1sccc1NC(=O)c1ccc(C)s1	-50	-12	-5	-1	43*	2
O=C(NC(=S)NCc1ccccc1)C1CCCCC1	-35	-18	5	-3	39*	4
Cc1oc(-c2ccc(Cl)cc2)nc1CN1CCC(C(=O)NCCCN2CCCC2=O)CC1	-8	-14	4	-29	5	·
COC(=O)c1c(C(=O)OC)c2cc(C(=O)c3ccccc3)ccn2c1Cl	8	7	-1	-10	-8	·
O=C(OCC(=O)N1CCN(c2ccccc2)CC1)c1cccc(Cl)c1	1	-12	9	-6	1	·
COCCCNC(=O)c1ccc(CS(=O)(=O)Cc2cccc(C)c2)o1	-41	4	-2	1	37*	8
CCOC(=O)C1CCCN(C(=O)CNS(=O)(=O)c2ccc(Br)s2)C1 (stereo unspecified)	4	-26	3	-2	-8	·
CCOc1ccc(C)cc1S(=O)(=O)Nc1ccc(Cl)cn1	6	-12	0	0	-5	·
c1ccc2c(c1)ncn2Cc1nnc2sc(-c3ccncc3)nn12	-56	-1	0	-14	51*	7
CCc1ccccc1NC(=O)CC(O)(C(=O)OC)C(F)(F)F (stereo unspecified)	-37	-10	-6	8	37*	-4
O=C(/C=C/c1ccco1)NC(=S)NNC(=O)c1ccco1	-1	12	-3	-5	-2	·
CC1CCN(CCCCOc2ccccc2[N+](=O)[O-])CC1	0	14	-2	-19	4	·
CCCc1ccc(OCc2ccc(C(=O)N3CCN(c4ccccn4)CC3)o2)c(OC)c1	-1	-24	2	-7	-2	·
CS(=O)(=O)c1cnc(-c2ccccc2)nc1Oc1ccc(F)cc1	-36	-19	0	-15	42*	-9
O=C(NNC1=C(C(=O)C(F)(F)F)CCC1)c1ccc(Cl)cc1	-40	-4	0	-18	45*	0
COCc1nnc(NC(=O)CC(C)C)s1	-8	-5	8	-4	9	·
COC(=O)C1=C(CSc2nncn2C)NC(=O)NC1c1ccc(F)cc1 (stereo unspecified)	-46	8	0	-6	50*	6
C=CCn1c(SCC(=O)Nc2c(C)nn(Cc3ccccc3)c2C)nnc1C(O)c1ccccc1 (stereo unspecified)	-49	-16	-5	-10	43*	-1
S=c1[nH]ncn1-c1ccccn1	-49	-22	-8	-9	46*	-4
